Laboratory results taken from PubChem BioAssay AID1209 (Sanford-Burnham Center for Chemical Genomics, 2008).
Out of some 190,000 compounds screened, about 810 (0.43%) were called active. Cut-off read from the data, not from the text of the source: active = inhibition above about 50%; inactive = the rest. The full list was thinned out, with actives kept by preference.

Biological target: Mannose-6-phosphate isomerase (Homo sapiens) (UniProt P34949)
Assay: MPI enzyme activity inhibition – biochemical, fluorescence intensity, coupled assay, primary screen (AID 1209);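 note: plate controls were DMSO vehicle for no effect and wells lacking substrate for full effect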
Conditions: purified PMI enzyme, at 20 µM, stronger effect = higher value

Mannose-6-phosphate isomerase (Homo sapiens), sequence (P34949 whole entry, looked up): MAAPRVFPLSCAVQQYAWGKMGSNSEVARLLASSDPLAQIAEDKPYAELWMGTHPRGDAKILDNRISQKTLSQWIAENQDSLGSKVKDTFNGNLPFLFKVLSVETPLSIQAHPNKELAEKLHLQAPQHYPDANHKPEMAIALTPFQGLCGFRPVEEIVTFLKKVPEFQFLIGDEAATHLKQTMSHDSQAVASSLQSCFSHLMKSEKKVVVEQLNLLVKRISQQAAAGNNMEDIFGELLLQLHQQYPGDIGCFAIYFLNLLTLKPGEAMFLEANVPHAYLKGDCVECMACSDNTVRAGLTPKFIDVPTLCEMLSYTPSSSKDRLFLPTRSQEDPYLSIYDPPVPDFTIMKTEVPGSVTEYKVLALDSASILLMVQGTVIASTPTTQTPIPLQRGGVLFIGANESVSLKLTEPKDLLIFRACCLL

inhibition, inactive:
COC(=O)C1=C(N)Oc2cc(C)n(C)c(=O)c2C1c1ccc(Cl)cc1 (centres undefined) 1.3%, CSc1nccc(Oc2cccc(C#N)c2)n1 -4.1%, O=C(NCCc1ccccc1)C1CCN(S(=O)(=O)N2CCC3(CC2)OCCO3)CC1 17.1%, C/C(=N\NC(=O)Cc1ccccc1)c1cccs1 9.1%, O=C(Nc1ccc(N2CCCCCC2)cc1)c1ccccc1Cl 21.5%, O=S(=O)(NC1=NCCC1)c1cccc(NC(=S)NCCc2ccccc2)c1 2.3%, CCNc1nc(OC)nc(SCC(=O)Nc2ccccc2)n1 7.3%, CCSc1c(-c2ccccc2)nc2c(C)cccc2c1C(=O)O 4.5%, COc1ccc(N(CC(=O)Nc2ccc3c(c2)OCO3)S(C)(=O)=O)c(OC)c1 -4.4%, CCOC(=O)N1CCN(C(=O)c2ccc(S(=O)(=O)NCc3ccco3)cc2)CC1 -4.2%, Cc1occc1C(=O)Nc1nnc(-c2cccs2)s1 6.2%, C/C(O)=c1/ccc2cccc3nc(C)nc1c23 42.6%, O=c1[nH][nH]c(-c2ccccc2)c1C=Nc1ccc(Cl)cc1 -4.3%, CCN(CC)CCN(C(=O)c1ccc([N+](=O)[O-])cc1)c1nc2ccc(OC)cc2s1 1.1%, CC(C)(C)c1ccc(S(=O)(=O)O/N=C2/CCCCC2c2ccc([N+](=O)[O-])cc2[N+](=O)[O-])cc1 (centres undefined) 7.7%, Cc1ccc(-c2nnc(SCC(=O)NC3CCS(=O)(=O)C3)nc2-c2ccc(C)cc2)cc1 (centres undefined) 3.8%, CCC(CC)c1nc(C#N)c(NCc2ccccc2)o1 5.4%, O=c1c2cc(Br)ccc2nc(-c2ccc([N+](=O)[O-])cc2)n1O -3.6%, COCCCn1c(=NC(=O)c2ccc3c(c2)OCO3)c(C#N)cc2c(=O)n3cccc(C)c3nc21 1.8%, Cc1ccccc1-c1nnc(NC(=O)c2cc3ccccc3oc2=O)s1 -1.2%, CC(=O)Nc1ccc(NC(=O)COc2c(C)cc(Br)cc2C)cc1 13.2%, O=C(Nc1cnn(Cc2ccc(F)cc2)c1)C(c1ccccc1)c1ccccc1 16%, COc1ccc(CNS(=O)(=O)c2cccc(S(=O)(=O)N3CCOCC3)c2)cc1 6.7%, CC(C)[C@H](NC(=O)c1ccccc1)C(=O)OCC(=O)N1CCN(C(=O)c2ccco2)CC1 -11.4%, O=C(NCCN1CCOCC1)c1cc2cc([N+](=O)[O-])ccc2s1 5.6%, Cc1nc(C)c(C(=O)NNC(=O)c2ccc(Br)cc2)s1 6.9%, O=C(Nc1ccc(S(=O)(=O)Nc2nccs2)cc1)c1cc(-c2ccccn2)nc2ccccc12 -1.4%, Cc1cc(C)n2nc(C(=O)OCCOc3ccc(Br)cc3)nc2n1 7.1%, OC(CNCc1ccccc1)Cn1ccc2ccccc21 (centres undefined) -1.3%, CC(C)(C)NC(=O)COc1ccc(CNc2ncn[nH]2)cc1 6.1%, Cc1cnn(C(=O)c2oc3ccccc3c2C)c1 -1.3%, CCCC(=O)Nc1cc(OC)c(OC)cc1C(=O)O 6.8%, O=C(NC1CCCCC1)C(c1ccc(O)c(O)c1)N(C(=O)Cn1nnc2ccccc21)c1cccc(O)c1 (centres undefined) 47.5%, O=C(c1cc(-c2ccco2)on1)N1CCOCC1 20.8%, CN1CCc2nc(SCC(=O)Nc3ccc(OC(F)(F)F)cc3)c(C#N)c(-c3cccs3)c2C1 15.7%, C(=N\N1CCN(Cc2ccccc2)CC1)/c1cccnc1 9.3%, CC1=NN(c2ccccc2)C(=O)/C1=C/C=C/c1ccccc1 3.1%, CCOc1ccccc1NC(=O)CCS(=O)(=O)c1cccc2nonc12 0.7%, CCN(CC)CCNCc1ccc(-c2ccc(Cl)cc2)o1 -7%, Cc1ccc(S(=O)(=O)N2CCN(C(=O)/C=C/c3ccco3)CC2)cc1 26%, O=[N+]([O-])c1ccc(-c2cn(-c3ccccc3)c(=S)[nH]2)cc1 -1.9%, C/C(=N\N=C(N)N)c1cccc(Cl)c1 11.7%, COc1ccc(S(=O)(=O)Nc2ccc(O)c(Sc3ncn[nH]3)c2)cc1 10.6%, CC(C)(C)NC(=O)NC(=O)Cn1ccsc1=N 5.2%, O=C1CCCN2N=C(SCC(=O)N3N=C(c4ccc(Br)cc4)CC3c3ccc(F)cc3)SC2=N1 (centres undefined) 22.3%, CS(=O)(=O)c1ccc2nc(NC(=O)CCC(=O)c3cccs3)sc2c1 -8.5%, CCOC(=O)C1=C(C)NC(SC(C)=O)=NC1c1ccc(OC(C)=O)c(OC)c1 (centres undefined) 17.5%, COC(=O)c1ccc(Sc2ccc(F)cc2)c(N)c1 11.4%, Fc1ccccc1NC(=S)Nc1cccc2cnccc12 33.9%, FC(F)(F)c1ccccc1NC(=S)Nc1cccc2cnccc12 5.4%, COc1ccc(CCNC(=O)CN2CCN(c3cccc(C(F)(F)F)c3)CC2)cc1 3.1%, COC(=O)Cc1cn(-c2ncc(C(F)(F)F)cc2Cl)c2ccccc12 1.6%, Cc1cc(Oc2ccccc2)nc(SCC(N)=O)n1 -2%, COC(=O)c1sc(=S)n(-c2ccccc2OC)c1N 0.3%, CCNC(=S)N(Cc1ccco1)Cc1cc2cc3c(cc2[nH]c1=O)OCCO3 17.8%, COc1ccccc1Sc1ccccc1/C=N/NC(N)=O 2.1%, CCN(CC)CCNC(=O)Cn1c(C)cc2ccccc2c1=O -2.3%, N#CC1=C2SCN(Cc3ccccc3)CN2C(=O)CC1c1ccccc1F (centres undefined) 25.6%, O=C(Cc1ccc([N+](=O)[O-])cc1)Nc1cccc(C(F)(F)F)c1 23.4%, O=C(c1ccc(C(=O)N2CCCc3ccccc32)s1)N1CCCc2ccccc21 -2.1%, O=C(O)/C=C/C(=O)Nc1ccc(SC(F)(F)F)cc1 -22.4%, COc1ccc(CCNC(=O)C2CC(=O)N(CCc3ccccc3)C2)cc1OC (centres undefined) 0%, CCOC(=O)c1c(C)c(C(=O)NCc2ccccc2OC)c(C)n1C 11.8%, Cc1cccc(NC(=S)N(CCCN2CCOCC2)Cc2ccccn2)c1 -1.4%, O=C(CCc1ccc(Oc2cc([N+](=O)[O-])cc([N+](=O)[O-])c2)cc1)N1CCCCCC1 5.7%, OCc1ccc(O)c2ncccc12 27%, Cc1cc(C)n2nc(SCCOc3ccccc3F)nc2n1 -4.9%, COc1cc(C(=O)Nc2ccc(C(C)=O)cc2)c(Br)c(OC)c1OC 2.4%, COc1ccc(C(O)Cc2nc3ccccc3n2C)cc1OC (centres undefined) -8.6%, O=C(CSc1nc2ccccc2s1)CSc1nc2ccccc2s1 7.7%, O=C(N/N=C/c1c[nH]c2ccccc12)c1sc2ccccc2c1Cl 17.1%, CCOc1ccc(OCCn2c(=S)[nH]c3c(N)ncnc32)cc1 11%, O=C(CCc1ccccc1)Nc1ccc(N2CCOCC2)c(Cl)c1 11.3%, Cc1ccc(-c2cc(-c3ccccc3)nc(Cl)n2)cc1 16.6%, O=Cc1ccc(O)c(O)c1 25.6%, C=CCn1c(SCC(=O)N2CCCCC2)nnc1-c1ccncc1 -1.3%, COC(=O)CCC(=O)Nc1cc(S(=O)(=O)Nc2ccc(Cl)cc2)ccc1N1CCOCC1 21.8%, CS(=O)(=O)N1N=C(c2ccc(Br)cc2)CC1c1cccs1 (centres undefined) 12.1%, Cc1c(N2C(=O)/C(=C3/C(=O)N(C)c4ccccc43)SC2=S)c(=O)n(-c2ccccc2)n1C 11.1%, CC[n+]1ccc(/C=C2\Sc3ccccc3N2CCCS(=O)(=O)[O-])c2ccccc21 8.2%

inhibition, active:
CC(C)(O)C1Cc2cc(/C=C/C(=O)O)c(O)cc2O1 (centres undefined) 94.4%, N#CC1=C2SCN(Cc3ccco3)CN2C(=O)CC1c1cccc2ccccc12 (centres undefined) 55%, Oc1cc(-c2ccccc2)c2ccccc2c1 82.6%, CCCCOc1ccc(/C=C/C(=O)NC2=Nc3ccccc3NC(C)=C2C(=O)OCC)cc1OC 65.6%, Cc1ccc(C)c(NC(=S)Nc2cccc3cnccc23)c1 50.3%, NNC(=O)c1cc(O)c(O)c(O)c1 51.2%, Cc1nc([N+](=O)[O-])nn1C12CC3CC(CC(Br)(C3)C1)C2 75%, COc1cc(C(=S)N2CCN(c3ccccc3Cl)CC2)cc(O)c1O 67.5%, COc1ccc(-n2c(=S)[nH]c3sc4c(c3c2=O)CCc2ccccc2-4)cc1 57.8%, CCN(C(=S)Nc1cccnc1)c1cccc2ccccc12 61.2%, CCn1c(SCC(=O)N/N=C/c2ccc(O)c(OC)c2)nc2ccccc21 61.7%, COc1ccc(/C=N/NC(=O)c2nn(-c3ccc(Cl)cc3)c(=O)c3c(N)scc23)cc1 50.7%, CCNc1nc2[nH]c(=O)c3c(c2s1)OC(N)=C(C#N)C3c1ccc(C)cc1 (centres undefined) 54.6%, Cc1onc(-c2ccccc2)c1C(=O)Nc1nnc(COc2ccc(Cl)cc2)s1 76.2%, Cc1ccc2[nH]c(=O)c(C(c3nnnn3C3CCCC3)N3CCCc4ccccc43)cc2c1 (centres undefined) 57.3%, COc1ccc2c(c1)-c1nc(/N=C/c3ccccc3O)sc1CC2 70%, Cc1ccc(C2=NC(=O)/C(=C/c3cc(O)c(O)c(Br)c3)S2)cc1 81.3%, Cc1ccc(C(=O)Nc2sc(C)c(C)c2C(=O)c2ccccc2)cc1 50.2%, COc1ccc(N(C)C(=O)Nc2ccc3nsnc3c2)cc1 58.7%
